# Source: the supplement of paper PMC8728848
# Many of the other results were omitted from the sample, so the strongest signals are more common in it than they were.
# B1: Tp0751, 83732 (protein)
# chain: MSYYHHHHHHLESTSLYKKAGFQHGHVPPRRIPPHDTFGALPTAALPSNARDTAAHPSDTADNTSGSSTTTDPRSHGNAPPAPVGGAAQTHTQPPVQTAMRIALWNRATHGEQGALQHLLAGLWIQTEISPNSGDIHPLLFFDREHAEITFSRASVQEIFLVDSAHTHRKTVSFLTRNTAISSIRRRLEVTFESHEVIHVRAVEDVARLKIGSTSMWDGQYTRYHAGPASAPSP
# How the values were obtained:
# Assay in all cases: glycan array binding signal (z-score within array); higher = stronger binding
# Details in all cases: glycan notation: IUPAC condensed, linker removed
# [1] = target: Fuc(a1-2)Gal
# Method in brief: (§1)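 The binding signal is a Z-score computed within each array and averaged over linkers. Arrays of the same protein sequence at different concentrations or buffers were also averaged together. Data originate from 3228 arrays in the Consortium for Functional Glycomics database, kept only where the protein sequence was available.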
# [2] = target: Fuc(a1-2)Gal(b1-4)GlcNAc(b1-2)Man(a1-3)[Fuc(a1-2)Gal(b1-4)GlcNAc(b1-2)Man(a1-6)]Man(b1-4)GlcNAc(b1-4)[Fuc(a1-6)]GlcNAc
# Method in brief: as §1
# [3] = target: Fuc(a1-2)Gal(b1-4)GlcNAc(b1-6)GalNAc
# Method in brief: as §1
# [4] = target: Fuc(a1-2)Gal(b1-4)[Fuc(a1-3)]GlcNAc(b1-3)Gal(b1-4)[Fuc(a1-3)]GlcNAc(b1-3)Gal(b1-4)[Fuc(a1-3)]GlcNAc
# Method in brief: as §1
# [5] = target: Fuc(a1-2)Gal6S(b1-3)GlcNAc6S
# Method in brief: as §1
# [6] = target: Fuc(a1-2)[Gal(a1-3)]Gal(b1-3)GlcNAc
# Method in brief: as §1
# [7] = target: Fuc(a1-2)[Gal(a1-3)]Gal(b1-4)GlcNAc
# Method in brief: as §1
# [8] = target: Fuc(a1-2)[Gal(a1-3)]Gal(b1-4)GlcNAc(b1-2)Man(a1-3)[Fuc(a1-2)[Gal(a1-3)]Gal(b1-4)GlcNAc(b1-2)Man(a1-6)]Man(b1-4)GlcNAc(b1-4)[Fuc(a1-6)]GlcNAc
# Method in brief: as §1
# [9] = target: Fuc(a1-2)[GalNAc(a1-3)]Gal(b1-4)GlcNAc(b1-2)Man(a1-3)[Fuc(a1-2)[GalNAc(a1-3)]Gal(b1-4)GlcNAc(b1-2)Man(a1-6)]Man(b1-4)GlcNAc(b1-4)GlcNAc
# Method in brief: as §1
# [10] = target: Fuc(a1-3)[Gal(b1-4)]GlcNAc(b1-6)[Gal(b1-3)GlcNAc(b1-3)]Gal(b1-4)Glc
# Method in brief: as §1
# [11] = target: Gal(a1-3)Gal(b1-4)GlcNAc(b1-2)Man(a1-3)[Gal(a1-3)Gal(b1-4)GlcNAc(b1-2)Man(a1-6)]Man(b1-4)GlcNAc(b1-4)GlcNAc
# Method in brief: as §1
# [12] = target: Gal(a1-3)Gal(b1-4)GlcNAc(b1-3)GalNAc
# Method in brief: as §1
# [13] = target: Gal(b1-2)Gal
# Method in brief: as §1
# [14] = target: Gal(b1-3)Gal
# Method in brief: as §1
# [15] = target: Gal(b1-3)GlcNAc
# Method in brief: as §1
# [16] = target: Gal(b1-3)GlcNAc(b1-3)Gal(b1-4)GlcNAc
# Method in brief: as §1
# [17] = target: Gal(b1-3)GlcNAc(b1-3)Gal(b1-4)GlcNAc(b1-3)Gal(b1-4)GlcNAc(b1-2)[Gal(b1-3)GlcNAc(b1-3)Gal(b1-4)GlcNAc(b1-3)Gal(b1-4)GlcNAc(b1-6)]Man(a1-6)[Gal(b1-3)GlcNAc(b1-3)Gal(b1-4)GlcNAc(b1-3)Gal(b1-4)GlcNAc(b1-2)Man(a1-3)]Man(b1-4)GlcNAc(b1-4)[Fuc(a1-6)]GlcNAc
# Method in brief: as §1
# [18] = target: Gal(b1-3)[Fuc(a1-4)]GlcNAc
# Method in brief: as §1
# [19] = target: Gal(b1-3)[Fuc(a1-4)]GlcNAc(b1-2)Man
# Method in brief: as §1
# [20] = target: Gal(b1-3)[GlcNAc(b1-6)]GalNAc
# Method in brief: as §1
# [21] = target: Gal(b1-4)GlcNAc
# Method in brief: as §1
# [22] = target: Gal(b1-4)GlcNAc(b1-2)Man(a1-3)[GlcNAc(b1-4)][Gal(b1-4)GlcNAc(b1-2)Man(a1-6)]Man(b1-4)GlcNAc(b1-4)GlcNAc
# Method in brief: as §1
# [23] = target: Gal(b1-4)GlcNAc(b1-2)[Gal(b1-4)GlcNAc(b1-4)]Man(a1-3)[Gal(b1-4)GlcNAc(b1-2)[Gal(b1-4)GlcNAc(b1-6)]Man(a1-6)]Man(b1-4)GlcNAc(b1-4)GlcNAc
# Method in brief: as §1
# [24] = target: Gal(b1-4)GlcNAc(b1-3)Gal(b1-4)Glc
# Method in brief: as §1
# [25] = target: Gal(b1-4)GlcNAc(b1-3)Gal(b1-4)GlcNAc(b1-3)[Gal(b1-4)GlcNAc(b1-3)Gal(b1-4)GlcNAc(b1-6)]GalNAc
# Method in brief: as §1
# [26] = target: Gal(b1-4)GlcNAc(b1-3)GalNAc
# Method in brief: as §1
# [27] = target: Gal3S(b1-3)GalNAc
# Method in brief: as §1
# [28] = target: Gal3S(b1-4)Glc
# Method in brief: as §1
# [29] = target: Gal3S(b1-4)[Fuc(a1-3)]GlcNAc6S
# Method in brief: as §1
# [30] = target: Gal3S6S(b1-4)GlcNAc6S
# Method in brief: as §1
# [31] = target: Gal6S(b1-3)GlcNAc6S
# Method in brief: as §1
# [32] = target: GalNAc(a1-3)Gal
# Method in brief: as §1
# [33] = target: Glc(a1-6)Glc(a1-6)Glc(a1-6)Glc
# Method in brief: as §1
# [34] = target: GlcNAc(a1-4)Gal(b1-4)GlcNAc(b1-3)Gal(b1-4)[Fuc(a1-3)]GlcNAc(b1-3)Gal(b1-4)[Fuc(a1-3)]GlcNAc
# Method in brief: as §1
# [35] = target: GlcNAc(b1-2)Gal(b1-3)GalNAc
# Method in brief: as §1
# [36] = target: GlcNAc(b1-2)[GlcNAc(b1-4)]Man(a1-3)[GlcNAc(b1-4)][GlcNAc(b1-2)[GlcNAc(b1-6)]Man(a1-6)]Man(b1-4)GlcNAc(b1-4)[Fuc(a1-6)]GlcNAc
# Method in brief: as §1
# [37] = target: GlcNAc(b1-2)[GlcNAc(b1-6)]Man(a1-6)[GlcNAc(b1-2)Man(a1-3)]Man(b1-4)GlcNAc(b1-4)[Fuc(a1-6)]GlcNAc
# Method in brief: as §1
# [38] = target: GlcNAc(b1-2)[GlcNAc(b1-6)]Man(a1-6)[GlcNAc(b1-4)][GlcNAc(b1-2)Man(a1-3)]Man(b1-4)GlcNAc(b1-4)GlcNAc
# Method in brief: as §1
# [39] = target: GlcNAc(b1-3)Gal(b1-4)GlcNAc(b1-3)Gal(b1-4)GlcNAc(b1-3)Gal(b1-4)GlcNAc(b1-3)Gal(b1-4)GlcNAc(b1-2)Man(a1-3)[GlcNAc(b1-3)Gal(b1-4)GlcNAc(b1-3)Gal(b1-4)GlcNAc(b1-3)Gal(b1-4)GlcNAc(b1-3)Gal(b1-4)GlcNAc(b1-2)Man(a1-6)]Man(b1-4)GlcNAc(b1-4)[Fuc(a1-6)]GlcNAc
# Method in brief: as §1
# [40] = target: GlcNAc(b1-3)Gal(b1-4)GlcNAc(b1-3)Gal(b1-4)GlcNAc(b1-3)Gal(b1-4)GlcNAc(b1-3)Gal(b1-4)GlcNAc(b1-2)[GlcNAc(b1-3)Gal(b1-4)GlcNAc(b1-3)Gal(b1-4)GlcNAc(b1-3)Gal(b1-4)GlcNAc(b1-3)Gal(b1-4)GlcNAc(b1-6)]Man(a1-6)[GlcNAc(b1-3)Gal(b1-4)GlcNAc(b1-3)Gal(b1-4)GlcNAc(b1-3)Gal(b1-4)GlcNAc(b1-3)Gal(b1-4)GlcNAc(b1-2)Man(a1-3)]Man(b1-4)GlcNAc(b1-4)[Fuc(a1-6)]GlcNAc
# Method in brief: as §1
# [41] = target: GlcNAc(b1-3)Gal(b1-4)GlcNAc(b1-6)[Gal(b1-3)]GalNAc
# Method in brief: as §1
# [42] = target: Man(b1-4)GlcNAc
# Method in brief: as §1
# [43] = target: Neu5Ac(a2-3)Gal(b1-3)GlcNAc(b1-3)Gal(b1-4)GlcNAc
# Method in brief: as §1
# [44] = target: Neu5Ac(a2-3)Gal(b1-3)[Fuc(a1-4)]GlcNAc(b1-3)Gal(b1-4)[Fuc(a1-3)]GlcNAc
# Method in brief: as §1
# [45] = target: Neu5Ac(a2-3)Gal(b1-4)GlcNAc(b1-2)Man
# Method in brief: as §1
# [46] = target: Neu5Ac(a2-3)Gal(b1-4)GlcNAc(b1-2)[Neu5Ac(a2-3)Gal(b1-4)GlcNAc(b1-4)]Man(a1-3)[GlcNAc(b1-4)][Neu5Ac(a2-3)Gal(b1-4)GlcNAc(b1-4)Man(a1-6)]Man(b1-4)GlcNAc(b1-4)GlcNAc
# Method in brief: as §1
# [47] = target: Neu5Ac(a2-3)Gal(b1-4)GlcNAc(b1-3)Gal
# Method in brief: as §1
# [48] = target: Neu5Ac(a2-3)Gal(b1-4)GlcNAc(b1-3)Gal(b1-4)GlcNAc(b1-2)Man(a1-3)[Neu5Ac(a2-3)Gal(b1-4)GlcNAc(b1-3)Gal(b1-4)GlcNAc(b1-2)Man(a1-6)]Man(b1-4)GlcNAc(b1-4)GlcNAc
# Method in brief: as §1
# [49] = target: Neu5Ac(a2-3)Gal(b1-4)GlcNAc(b1-3)[Neu5Ac(a2-3)Gal(b1-4)GlcNAc(b1-6)]GalNAc
# Method in brief: as §1
# [50] = target: Neu5Ac(a2-3)[GalNAc(b1-4)]Gal(b1-4)GlcNAc
# Method in brief: as §1
# [51] = target: Neu5Ac(a2-3)[GalNAc(b1-4)]Gal(b1-4)GlcNAc(b1-3)GalNAc
# Method in brief: as §1
# [52] = target: Neu5Ac(a2-6)Gal(b1-4)GlcNAc(b1-2)Man(a1-6)[Gal(b1-4)GlcNAc(b1-2)Man(a1-3)]Man(b1-4)GlcNAc(b1-4)GlcNAc
# Method in brief: as §1
# [53] = target: Neu5Ac(a2-8)Neu5Ac(a2-3)[GalNAc(b1-4)]Gal(b1-4)Glc
# Method in brief: as §1
# [54] = target: Neu5Ac9Ac(a2-6)Gal(b1-4)GlcNAc
# Method in brief: as §1
# [55] = target: Neu5Gc(a2-3)Gal(b1-3)GlcNAc
# Method in brief: as §1
binder,measurement,setting,value
B1,glycan array binding signal (z-score),[1],-0.265
same,glycan array binding signal (z-score),[2],1.64
same,glycan array binding signal (z-score),[3],-0.071
same,glycan array binding signal (z-score),[4],0.013
same,glycan array binding signal (z-score),[5],1.11
same,glycan array binding signal (z-score),[6],1.77
same,glycan array binding signal (z-score),[7],0.066
same,glycan array binding signal (z-score),[8],-0.276
same,glycan array binding signal (z-score),[9],0.638
same,glycan array binding signal (z-score),[10],0.413
same,glycan array binding signal (z-score),[11],0.262
same,glycan array binding signal (z-score),[12],-0.025
same,glycan array binding signal (z-score),[13],2.31
same,glycan array binding signal (z-score),[14],0.017
same,glycan array binding signal (z-score),[15],-0.323
same,glycan array binding signal (z-score),[16],-0.382
same,glycan array binding signal (z-score),[17],-0.07
same,glycan array binding signal (z-score),[18],-0.004
same,glycan array binding signal (z-score),[19],-0.163
same,glycan array binding signal (z-score),[20],-0.373
same,glycan array binding signal (z-score),[21],0.21
same,glycan array binding signal (z-score),[22],-0.493
same,glycan array binding signal (z-score),[23],0.31
same,glycan array binding signal (z-score),[24],-0.441
same,glycan array binding signal (z-score),[25],1.78
same,glycan array binding signal (z-score),[26],-0.427
same,glycan array binding signal (z-score),[27],3.13
same,glycan array binding signal (z-score),[28],5.83
same,glycan array binding signal (z-score),[29],1.94
same,glycan array binding signal (z-score),[30],2.54
same,glycan array binding signal (z-score),[31],2.18
same,glycan array binding signal (z-score),[32],-0.699
same,glycan array binding signal (z-score),[33],1.24
same,glycan array binding signal (z-score),[34],1.63
same,glycan array binding signal (z-score),[35],-0.378
same,glycan array binding signal (z-score),[36],-0.299
same,glycan array binding signal (z-score),[37],0.781
same,glycan array binding signal (z-score),[38],-0.584
same,glycan array binding signal (z-score),[39],-0.326
same,glycan array binding signal (z-score),[40],-0.088
same,glycan array binding signal (z-score),[41],-0.81
same,glycan array binding signal (z-score),[42],-0.599
same,glycan array binding signal (z-score),[43],0.058
same,glycan array binding signal (z-score),[44],0.658
same,glycan array binding signal (z-score),[45],6.75
same,glycan array binding signal (z-score),[46],-0.386
same,glycan array binding signal (z-score),[47],-0.332
same,glycan array binding signal (z-score),[48],0.542
same,glycan array binding signal (z-score),[49],-0.246
same,glycan array binding signal (z-score),[50],-0.76
same,glycan array binding signal (z-score),[51],0.098
same,glycan array binding signal (z-score),[52],-0.478
same,glycan array binding signal (z-score),[53],-0.022
same,glycan array binding signal (z-score),[54],-0.145
same,glycan array binding signal (z-score),[55],0.052
